PubChem BioAssay (EPA / NIEHS)
Where “and” joins values, the source holds several entries; their conditions need not be identical. Equal entries are not always repeated. Where a structure was tested more than once in an assay, its records may differ in their call. Calls of active or inactive are those of the source. How the source made its calls: active means hit-call score of the fitted dose curve at least 0.9, where 1 is the maximum; inactive means score below 0.9.

Assays:
[1] = target: Bile acid receptor (Homo sapiens) (UniProt Q96RI1); assay: ATG_IR1_CIS: Attagene CIS-FACTORIAL HepG2 Assay for human Nuclear Receptor Subfamily 1 Group H Member 4 (NR1H4), IR1 submotif (AID 2282946); details: IR1 reporter transcription, actives raise or lower the signal
Summary of the method: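 Readout: reporter transcript levels by RT-PCR with fluorescent capillary electrophoresis, from HepG2 cells transiently transfected with multiplexed cis-regulated reporters and dosed 24 h. Gain- or loss-of-signal fitted versus DMSO negative control.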

[2] = ATG_ISRE_CIS: Attagene CIS-FACTORIAL HepG2 Assay for human Interferon Regulatory Factor 1 (IRF1) binding to an Interferon-Stimulated Response Element (ISRE) (AID 2282948); details: HepG2 ISRE cis-reporter (Attagene), mRNA transcription readout; actives raise or lower the signal
Summary of the method: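 Read-out: fluorescent RT-PCR products resolved by capillary electrophoresis, reporting endogenous transcription factor activity via ISRE-driven reporter mRNA in transfected HepG2 cells dosed for 24 h; gain or loss fitted relative to DMSO.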

[3] = ATG_M_32_CIS: Attagene CIS-FACTORIAL HepG2 Assay for M32 Transcription Factor (Internal Marker) (AID 2282949); details: HepG2 Attagene cis-factorial M32 reporter, mRNA; actives raise or lower the signal;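 further: background control marker of the multiplexed CIS panel rather than a real target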
Summary of the method: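 Using DMSO as baseline, bidirectional curve fits were applied to reporter mRNA signals. These came from transiently transfected HepG2 cells exposed for 24 h, with RNA analysed by RT-PCR, FAM primer extension, HpaI digestion and CE.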

[4] = ATG_M_06_CIS: Attagene CIS-FACTORIAL HepG2 Assay for M06 Transcription Factor (Internal Marker) (AID 2282950); details: HepG2 Attagene CIS-FACTORIAL M06 internal marker reporter; actives raise or lower the signal
Summary of the method: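 HepG2 liver cells, 24 h exposure. Reporter transcripts from transfected cis-element constructs quantified by RT-PCR/capillary electrophoresis fluorescence. Bidirectional curve fit against DMSO.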

[5] = target: Hypoxia-inducible factor 1-alpha (Homo sapiens) (UniProt Q16665); assay: ATG_HIF1a_CIS: Attagene CIS-FACTORIAL HepG2 Assay for human Hypoxia Inducible Factor 1 (HIF1A) (AID 2282951); details: HepG2 Attagene cis-factorial HIF1a reporter transcription; actives raise or lower the signal
Summary of the method: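 In this multiplexed cell assay, HepG2 cells bearing transfected cis reporters are dosed for 24 h and reporter mRNA is read by RT-PCR plus capillary electrophoresis; signal increases and decreases are both scored against DMSO.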

[6] = target: Hepatocyte nuclear factor 6 (Homo sapiens) (UniProt Q9UBC0); assay: ATG_HNF6_CIS: Attagene CIS-FACTORIAL HepG2 Assay for human Hepatocyte Nuclear Factor 6 (HNF6) (AID 2282952); details: HepG2 Attagene cis-factorial HNF6 reporter transcription; actives raise or lower the signal
Summary of the method: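 First, HepG2 cells were transfected with the multiplexed cis reporter library and dosed with chemical for 24 h. Next, RNA was reverse-transcribed, PCR-amplified and fluorescently labelled. Finally, HpaI-digested fragments were read by capillary electrophoresis.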

[7] = target: Heat shock factor protein 1 (Homo sapiens) (UniProt Q00613); assay: ATG_HSE_CIS: Attagene CIS-FACTORIAL HepG2 Assay for human Heat Shock Transcription Factor 1 (HSE) (AID 2282953); details: HepG2 HSE cis-reporter, Attagene RNA transcription; actives raise or lower the signal
Summary of the method: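 Endogenous transcription factor activity captured via cis-promoter reporter units transfected into HepG2; treatment lasted 24 h. Fluorescence intensity of reporter fragments analysed with bidirectional curve fitting, DMSO baseline.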

[8] = ATG_MRE_CIS: Attagene CIS-FACTORIAL HepG2 Assay for human Metal Responsive Element (MRE) (AID 2282954); details: HepG2 MRE cis-reporter transcription, Attagene multiplex; actives raise or lower the signal
Summary of the method: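 Readout: capillary electrophoresis of 6-FAM-labelled, HpaI-digested RT-PCR reporter products. System: HepG2 cells carrying transient multiplexed cis reporters, dosed 24 h. Analysis: bidirectional fit, DMSO baseline.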

[9] = ATG_PBREM_CIS: Attagene CIS-FACTORIAL HepG2 Assay for human Phenobarbital-responsive Enhancer Module (PBREM) (AID 2282955); details: HepG2 PBREM cis-reporter, Attagene multiplexed transcription; actives raise or lower the signal
Summary of the method: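 After a 24 h incubation with test chemical, transfected HepG2 cells yield total RNA; reporter-specific RT-PCR products are fluorescently labelled, HpaI-digested and resolved by capillary electrophoresis against ROX size standards.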

[10] = target: Paired box protein Pax-6 (Homo sapiens) (UniProt P26367); assay: ATG_Pax6_CIS: Attagene CIS-FACTORIAL HepG2 Assay for human Paired Box 6 (PAX6) (AID 2282956); details: HepG2 CIS-FACTORIAL PAX6 reporter transcription, RNA readout; actives raise or lower the signal
Summary of the method: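 Readout: reporter transcript fluorescence after RT-PCR and capillary electrophoresis. Cells: HepG2, transiently transfected with cis-regulated MRTUs. Exposure 24 h. Gain or loss of signal fitted bidirectionally relative to DMSO.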

[11] = ATG_PXRE_CIS: Attagene CIS-FACTORIAL HepG2 Assay for human Pregnane X Receptor Element (PXRE) (AID 2282957); details: HepG2 Attagene CIS-FACTORIAL PXRE reporter, mRNA; actives raise or lower the signal
Summary of the method: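 After a 24 h chemical incubation, total RNA from transfected HepG2 cells was reverse-transcribed and reporter cDNA amplified, FAM-labeled, HpaI-digested and sized by capillary electrophoresis. DMSO served as baseline for bidirectional curve fitting.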

[12] = ATG_PPRE_CIS: Attagene CIS-FACTORIAL HepG2 Assay for human Peroxisome Proliferator-activated Response Element (PPRE) (AID 2282958); details: HepG2 PPRE cis-element reporter, Attagene transcription factor profiling; actives raise or lower the signal
Summary of the method: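 Multiplexed reporter transcription units under cis-regulatory promoters were transfected into HepG2 cells to capture endogenous factor activity. A 24 h incubation preceded RNA isolation and fluorescent RT-PCR fragment analysis.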

[13] = ATG_RORE_CIS: Attagene CIS-FACTORIAL HepG2 Assay for human RAR-related Orphan Receptor Element (RORE) (AID 2282959); details: HepG2 Attagene cis-factorial RORE reporter, mRNA; actives raise or lower the signal
Summary of the method: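 Fluorescence intensity of reporter-specific cDNA fragments, separated by capillary electrophoresis, gives the signal. Source: HepG2 liver cells transiently transfected with cis-element reporters and exposed 24 h; DMSO-normalized bidirectional fit.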

[14] = ATG_Sox_CIS: Attagene CIS-FACTORIAL HepG2 Assay for human SRY-box transcription factor (SOX) (AID 2282960); details: HepG2 Attagene cis-factorial SOX reporter, mRNA; actives raise or lower the signal
Summary of the method: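 After 24 h of chemical treatment, transfected HepG2 reporter cells are lysed for total RNA. Transcript levels come from RT-PCR with labelled primer extension and capillary electrophoresis, analysed bidirectionally versus DMSO.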

[15] = target: Transcription factor Sp1 (Homo sapiens) (UniProt P08047); assay: ATG_Sp1_CIS: Attagene CIS-FACTORIAL HepG2 Assay for human Specificity Protein 1 (Sp1) (AID 2282961); details: HepG2 Sp1 cis-reporter transcription, actives raise or lower the signal
Summary of the method: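 Sp1-driven reporter mRNA, read as capillary electrophoresis fluorescence after RT-PCR, in transiently transfected HepG2 cells dosed for 24 h; signal change in either direction relative to DMSO.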

[16] = ATG_SREBP_CIS: Attagene CIS-FACTORIAL HepG2 Assay for human Sterol Regulatory Element Binding (SREBP) (AID 2282962); details: HepG2 Attagene cis-factorial SREBP reporter, mRNA; actives raise or lower the signal
Summary of the method: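 Readout: fluorescent reporter-transcript peaks resolved by capillary electrophoresis after RT-PCR. Cells were human HepG2 carrying transfected cis-promoter reporter constructs, dosed for 24 h. Gain or loss of signal was fitted against DMSO controls.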

[17] = target: Signal transducer and activator of transcription 3 (Homo sapiens) (UniProt P40763); assay: ATG_STAT3_CIS: Attagene CIS-FACTORIAL HepG2 Assay for human Signal Transducer and Activator of Transcription 3 (STAT3) (AID 2282963); details: HepG2, Attagene cis-factorial STAT3 reporter transcription; actives raise or lower the signal
Summary of the method: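 Uses human liver HepG2 transiently carrying cis-regulated reporter transcription units. Following 24 h dosing, reporter mRNA induction was detected by RT-PCR and capillary electrophoresis, analysed bidirectionally versus DMSO.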

[18] = ATG_TA_CIS: Attagene CIS-FACTORIAL HepG2 Assay for human TA Basal Promoter (AID 2282964); details: HepG2 Attagene CIS-factorial TA basal promoter reporter; actives raise or lower the signal
Summary of the method: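 Fluorescence from labelled RT-PCR reporter fragments, separated by capillary electrophoresis, gives the signal. Cells: HepG2 transiently carrying multiple reporter units, 24 h chemical dosing. Gain or loss relative to DMSO.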

[19] = ATG_TCF_b_cat_CIS: Attagene CIS-FACTORIAL HepG2 Assay for human T-Cell-Factor with beta-catenin (TCF/b-cat) (AID 2282965); details: HepG2 TCF/beta-catenin cis-reporter transcription, actives raise or lower the signal
Summary of the method: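 Using capillary electrophoresis as the read-out, labelled reporter cDNA fragments from transiently transfected HepG2 were sized and quantified. Exposure lasted 24 hours; activity in either direction was referenced to DMSO.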

[20] = ATG_GRE_CIS: Attagene CIS-FACTORIAL HepG2 Assay for human Glucocorticoid Response Elements (GRE) (AID 2282947); details: HepG2 GRE cis-reporter, Attagene multiplex mRNA; actives raise or lower the signal
Summary of the method: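 HepG2, transient cis-reporter transfection, 24 h. Reporter mRNA: RT-PCR then CE, fluorescence. Fit both directions vs DMSO.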

Measured: AC50

Chain of Heat shock factor protein 1 (Homo sapiens) (Q00613 whole entry, looked up, the tested form may be a part): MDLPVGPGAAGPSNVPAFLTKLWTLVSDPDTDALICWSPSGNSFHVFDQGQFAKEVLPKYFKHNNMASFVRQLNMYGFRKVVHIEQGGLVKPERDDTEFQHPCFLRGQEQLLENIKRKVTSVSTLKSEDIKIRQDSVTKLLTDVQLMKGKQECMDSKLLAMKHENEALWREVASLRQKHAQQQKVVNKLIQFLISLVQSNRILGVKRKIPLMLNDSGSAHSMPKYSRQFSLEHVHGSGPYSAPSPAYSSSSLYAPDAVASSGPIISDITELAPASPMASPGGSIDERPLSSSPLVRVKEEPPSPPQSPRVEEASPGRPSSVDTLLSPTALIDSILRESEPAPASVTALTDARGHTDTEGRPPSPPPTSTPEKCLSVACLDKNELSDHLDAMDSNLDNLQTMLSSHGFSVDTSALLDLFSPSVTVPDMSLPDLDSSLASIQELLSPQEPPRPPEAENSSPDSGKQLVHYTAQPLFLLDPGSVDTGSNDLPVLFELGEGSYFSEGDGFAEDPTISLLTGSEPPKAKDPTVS
Chain of Paired box protein Pax-6 (Homo sapiens) (P26367 whole entry, looked up): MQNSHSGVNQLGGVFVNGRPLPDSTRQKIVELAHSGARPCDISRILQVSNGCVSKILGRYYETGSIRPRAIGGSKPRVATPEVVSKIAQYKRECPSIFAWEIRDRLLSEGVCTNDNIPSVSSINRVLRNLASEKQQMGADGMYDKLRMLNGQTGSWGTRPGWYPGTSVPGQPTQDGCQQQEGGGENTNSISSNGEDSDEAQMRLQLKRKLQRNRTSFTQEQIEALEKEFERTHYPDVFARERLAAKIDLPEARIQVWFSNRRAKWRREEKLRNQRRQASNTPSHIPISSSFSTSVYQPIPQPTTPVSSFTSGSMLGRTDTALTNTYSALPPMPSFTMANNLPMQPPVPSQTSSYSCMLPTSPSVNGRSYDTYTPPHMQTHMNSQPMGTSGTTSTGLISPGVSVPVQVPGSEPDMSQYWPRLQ
Chain of Hypoxia-inducible factor 1-alpha (Homo sapiens) (Q16665 whole entry, looked up): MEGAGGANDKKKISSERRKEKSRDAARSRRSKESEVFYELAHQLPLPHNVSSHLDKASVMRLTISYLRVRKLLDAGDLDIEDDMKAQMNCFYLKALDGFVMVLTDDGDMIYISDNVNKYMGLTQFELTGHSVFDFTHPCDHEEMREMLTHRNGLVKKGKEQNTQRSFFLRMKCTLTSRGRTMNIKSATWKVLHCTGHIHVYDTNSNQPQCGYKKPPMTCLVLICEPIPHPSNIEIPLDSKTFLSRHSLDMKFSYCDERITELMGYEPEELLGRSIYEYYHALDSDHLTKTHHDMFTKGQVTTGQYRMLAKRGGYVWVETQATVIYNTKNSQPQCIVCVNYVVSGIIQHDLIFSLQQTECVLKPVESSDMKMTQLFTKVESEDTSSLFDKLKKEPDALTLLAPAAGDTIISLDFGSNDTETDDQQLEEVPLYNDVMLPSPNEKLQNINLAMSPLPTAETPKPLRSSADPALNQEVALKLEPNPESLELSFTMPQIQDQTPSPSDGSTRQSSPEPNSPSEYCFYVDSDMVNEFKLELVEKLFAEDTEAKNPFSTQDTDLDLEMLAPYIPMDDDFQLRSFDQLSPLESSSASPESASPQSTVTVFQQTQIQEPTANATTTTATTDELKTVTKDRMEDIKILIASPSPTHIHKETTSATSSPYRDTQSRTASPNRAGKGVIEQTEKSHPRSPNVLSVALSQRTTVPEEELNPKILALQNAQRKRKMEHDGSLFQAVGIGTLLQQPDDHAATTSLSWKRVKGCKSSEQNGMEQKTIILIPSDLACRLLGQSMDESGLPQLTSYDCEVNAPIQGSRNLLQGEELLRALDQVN
Chain of Signal transducer and activator of transcription 3 (Homo sapiens) (P40763 whole entry, looked up): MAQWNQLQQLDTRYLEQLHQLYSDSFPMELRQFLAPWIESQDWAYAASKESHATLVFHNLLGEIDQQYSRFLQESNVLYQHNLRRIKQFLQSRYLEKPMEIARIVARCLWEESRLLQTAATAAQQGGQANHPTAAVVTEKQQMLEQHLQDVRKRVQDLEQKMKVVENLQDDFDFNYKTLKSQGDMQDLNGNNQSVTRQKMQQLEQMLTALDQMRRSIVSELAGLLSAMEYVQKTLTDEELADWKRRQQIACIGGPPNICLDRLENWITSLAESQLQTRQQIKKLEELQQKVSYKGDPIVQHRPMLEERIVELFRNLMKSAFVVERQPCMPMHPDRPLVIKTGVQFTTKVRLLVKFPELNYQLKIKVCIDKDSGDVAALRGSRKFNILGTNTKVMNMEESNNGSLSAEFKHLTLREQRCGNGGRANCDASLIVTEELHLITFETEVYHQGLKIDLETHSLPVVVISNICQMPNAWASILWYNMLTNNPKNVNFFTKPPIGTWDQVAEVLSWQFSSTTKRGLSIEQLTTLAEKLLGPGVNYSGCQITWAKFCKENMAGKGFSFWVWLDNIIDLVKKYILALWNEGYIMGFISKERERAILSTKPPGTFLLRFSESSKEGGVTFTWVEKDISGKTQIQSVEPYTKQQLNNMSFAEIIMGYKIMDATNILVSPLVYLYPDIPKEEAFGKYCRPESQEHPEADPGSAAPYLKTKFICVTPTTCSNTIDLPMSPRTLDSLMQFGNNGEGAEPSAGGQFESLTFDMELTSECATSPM
Chain of Bile acid receptor (Homo sapiens) (Q96RI1 whole entry, looked up): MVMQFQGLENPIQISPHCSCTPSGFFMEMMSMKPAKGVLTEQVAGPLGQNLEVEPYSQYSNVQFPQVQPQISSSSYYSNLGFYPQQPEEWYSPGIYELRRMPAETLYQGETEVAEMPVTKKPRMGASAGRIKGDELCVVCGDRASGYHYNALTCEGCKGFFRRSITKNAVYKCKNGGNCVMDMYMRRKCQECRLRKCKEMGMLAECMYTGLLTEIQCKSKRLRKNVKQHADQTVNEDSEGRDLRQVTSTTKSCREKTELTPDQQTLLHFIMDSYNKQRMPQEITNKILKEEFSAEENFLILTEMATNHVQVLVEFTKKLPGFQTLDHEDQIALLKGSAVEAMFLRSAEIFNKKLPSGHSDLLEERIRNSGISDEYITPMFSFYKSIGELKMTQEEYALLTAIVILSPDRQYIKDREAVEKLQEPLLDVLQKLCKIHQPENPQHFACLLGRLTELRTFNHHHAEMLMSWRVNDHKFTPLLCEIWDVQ
Chain of Hepatocyte nuclear factor 6 (Homo sapiens) (Q9UBC0 whole entry, looked up, the tested form may be a part): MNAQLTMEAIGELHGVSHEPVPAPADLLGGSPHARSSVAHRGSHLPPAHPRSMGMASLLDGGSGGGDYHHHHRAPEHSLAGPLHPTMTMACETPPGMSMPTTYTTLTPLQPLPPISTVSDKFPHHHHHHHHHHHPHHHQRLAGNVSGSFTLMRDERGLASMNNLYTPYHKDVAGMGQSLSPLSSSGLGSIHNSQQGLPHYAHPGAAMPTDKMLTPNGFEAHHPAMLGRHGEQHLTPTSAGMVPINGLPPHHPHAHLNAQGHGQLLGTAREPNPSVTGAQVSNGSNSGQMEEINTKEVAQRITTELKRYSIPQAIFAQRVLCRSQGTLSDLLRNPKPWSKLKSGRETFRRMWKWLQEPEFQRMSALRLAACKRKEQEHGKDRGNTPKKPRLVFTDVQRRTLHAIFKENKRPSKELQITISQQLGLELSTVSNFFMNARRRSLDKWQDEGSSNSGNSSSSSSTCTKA
Chain of Transcription factor Sp1 (Homo sapiens) (P08047 whole entry, looked up): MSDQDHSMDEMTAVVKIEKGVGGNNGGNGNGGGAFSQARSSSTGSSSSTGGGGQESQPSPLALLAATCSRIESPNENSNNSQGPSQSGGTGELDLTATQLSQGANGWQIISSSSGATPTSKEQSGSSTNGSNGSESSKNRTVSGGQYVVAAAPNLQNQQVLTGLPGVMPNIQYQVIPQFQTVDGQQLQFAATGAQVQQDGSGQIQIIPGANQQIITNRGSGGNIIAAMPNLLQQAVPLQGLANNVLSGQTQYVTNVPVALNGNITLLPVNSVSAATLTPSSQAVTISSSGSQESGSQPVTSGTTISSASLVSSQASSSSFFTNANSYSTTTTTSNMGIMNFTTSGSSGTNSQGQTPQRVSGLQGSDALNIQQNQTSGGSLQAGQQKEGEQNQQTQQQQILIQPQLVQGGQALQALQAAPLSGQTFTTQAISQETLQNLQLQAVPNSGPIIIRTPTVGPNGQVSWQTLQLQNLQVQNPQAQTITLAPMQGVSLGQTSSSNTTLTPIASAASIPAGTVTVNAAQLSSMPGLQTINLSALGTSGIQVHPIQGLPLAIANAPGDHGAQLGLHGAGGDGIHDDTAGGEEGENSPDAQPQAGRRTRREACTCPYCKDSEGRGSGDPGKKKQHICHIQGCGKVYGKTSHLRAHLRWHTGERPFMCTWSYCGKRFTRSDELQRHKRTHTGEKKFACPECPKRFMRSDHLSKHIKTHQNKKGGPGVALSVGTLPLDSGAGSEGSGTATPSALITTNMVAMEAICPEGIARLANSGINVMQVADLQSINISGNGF

CCCCCCCCCCCCO
not listed: [20]
inactive: all other assays above

CCCCCCCCN(C)CCCCCCCC
active: [11] 26.5 µM
not listed: [1]
inactive: all other assays above

Oc1ccccc1
not listed: [7] | [15] | [20]
inactive: all other assays above

CC(C)(O)c1ccc(CNC(=O)c2cccnc2Oc2ccc3nonc3c2)cc1
active: [9] 33.4 µM | [11] 7.65 µM | [16] 50.9 µM
not listed: [1] | [15]
inactive: all other assays above

O=C1c2ccccc2C(=O)N1CCc1noc(-c2ccc(CN3CCCCCC3)s2)n1
active: [5] 51.2 µM | [8] 84.5 µM | [9] 24.1 µM | [11] 2.09 µM
not listed: [12] | [15] | [20]
inactive: all other assays above

O=C(O)Cc1cc(I)c(Oc2ccc(O)c(I)c2)c(I)c1
active: [7] 170 µM [middle of 4 runs] | [8] 80.5 µM [middle of 4 runs] | [11] 26.3 µM and 26.1 µM and 7.66 µM | [13] 34.9 µM [middle of 4 runs] | [16] 11.4 µM | [19] 51.2 µM
inactive: [1] | [20] | [2] | [3] | [4] | [6] | [9] | [10] | [14] | [16] | [17] | [18] | [19]
